The text below walks through data of ChEMBL document CHEMBL3433997, “St. Jude Leishmania screening dataset” (2016).

Common to all, as to type: functional
For experiment [1], the target named is Solute carrier family 2, facilitated glucose transporter member 1 (Homo sapiens) (UniProt P11166). As to the kind of experiment: ST_JUDE_LEISH: Cytotoxicity at 2uM final concentration against transgenic Leishmania Mexicana promastigotes LmGLUT1 that are glucose transport deficient and complemented with the human glucose transporter GLUT1. Activity is measured by DNA content using SYBR green in vitro.
Chain of Solute carrier family 2, facilitated glucose transporter member 1 (Homo sapiens) (P11166 whole entry): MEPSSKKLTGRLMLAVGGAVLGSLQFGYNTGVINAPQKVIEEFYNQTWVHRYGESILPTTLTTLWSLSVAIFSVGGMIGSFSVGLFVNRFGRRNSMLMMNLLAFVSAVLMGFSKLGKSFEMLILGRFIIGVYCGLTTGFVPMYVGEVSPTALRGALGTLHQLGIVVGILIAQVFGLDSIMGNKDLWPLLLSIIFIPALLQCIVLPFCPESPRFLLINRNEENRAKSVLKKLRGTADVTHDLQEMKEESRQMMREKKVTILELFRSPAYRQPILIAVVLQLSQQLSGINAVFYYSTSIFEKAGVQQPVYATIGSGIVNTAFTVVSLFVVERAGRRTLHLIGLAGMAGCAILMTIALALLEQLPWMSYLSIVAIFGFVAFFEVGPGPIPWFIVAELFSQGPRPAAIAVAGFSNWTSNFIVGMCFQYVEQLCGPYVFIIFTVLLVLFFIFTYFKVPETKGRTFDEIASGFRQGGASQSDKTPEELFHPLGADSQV

The target in experiment [2] is Hexose transporter 1 (Plasmodium falciparum) (UniProt O97467). As to the kind of experiment: ST_JUDE_LEISH: Cytotoxicity at 2uM final concentration against transgenic Leishmania Mexicana promastigotes LmPfHT that are glucose transport deficient and complemented with the Plasmodium falciparum hexose transporter. Activity is measured by DNA content using SYBR green in vitro.

The target of experiment [3] is Glucose transporter (Leishmania mexicana) (UniProt O61059). The experiment is described as follows: ST_JUDE_LEISH: Cytotoxicity at 2uM final concentration against transgenic Leishmania Mexicana promastigotes LmGT2 that are glucose transport deficient and complemented with the L. Mexicana glucose transporter 2. Activity is measured by DNA content using SYBR green in vitro.

By inhibition is commonly meant the relative decrease from the control value, in per cent.

For the compound `CCOC(=O)c1c(C)n(-c2ccccc2)c2ccc(OC(=O)c3ccc(S(=O)(=O)N(CC)CC)cc3)cc12`, the inhibition in experiment [1] is 4.6%; in experiment [2], 5.12%; in experiment [3], 5.12%.

For `O=C1SC(=Cc2ccc(O)c(O)c2)C(=O)N1c1ccccc1`, the results for the inhibition in experiment [1], in experiment [2] and in experiment [3] were 2.29%, 2.56% and 0.86%, respectively.

As to `NCCNc1ccc([N+](=O)[O-])cc1C(=O)Nc1cccc(Cl)c1`, the inhibition was determined as 2.71% in experiment [1], 4.41% in experiment [2] and 2.22% in experiment [3].

Take `Nc1nccc2ccc(-c3cccnc3)cc12`: the figures for the inhibition in experiment [1], in experiment [2] and in experiment [3] were 3.94%, 5.14% and 4.83%, respectively.

`Clc1ccc2c(NCc3ccc4c(c3)OCO4)ccnc2c1`: the values for the inhibition in experiment [1], in experiment [2] and in experiment [3] were 6%, 8.03% and 4.15%, respectively.

Take `CC(C)NCc1cccc(-c2ccc(NC(=O)c3ccc(C#N)cc3)cc2)c1`: the inhibition in experiment [1] was 14.9%; in experiment [2] it was 12.1%; in experiment [3], 10%.

In the case of `CN1CCN(c2ccc(Nc3nccc(-c4c(-c5cccc(NC(=O)c6c(F)cccc6F)c5)nn5ccccc45)n3)cc2)CC1`, the inhibition in experiment [1] is 21.9%; in experiment [2], 17.8%; in experiment [3], 4.51%.

For the compound `O=C(Nc1ccc(Cl)cc1F)NC1CCN(CCCCCNC(=O)C2CC2c2ccc(Cl)c(Cl)c2)CC1` (stereo unspecified), the inhibition in experiment [1] worked out at 1.08%; in experiment [2] it was 0.8%; in experiment [3] it was 3.62%.

Take `CCOc1ccc(C(=O)N2CCOC(CCN3CCC4(CCc5ccccc54)CC3)(c3ccc(Cl)c(Cl)c3)C2)cc1` (stereo unspecified): the inhibition in experiment [1] worked out at 5.41%; in experiment [2], 5.56%; in experiment [3], 5.12%.

In the case of `COc1ccc2c(c1)OC(C)(C)CC2=NOS(=O)(=O)c1ccc(C)cc1`, the inhibition in experiment [1] was determined as 2.81%; in experiment [2], 0.98%; in experiment [3] it was 2%.

Take `COc1ccccc1C1CCN(C2CCC(NC(=O)/C=C/c3cc(C(F)(F)F)ccc3F)CC2)CC1` (stereo unspecified): the inhibition is 2.98% in experiment [1], 2.36% in experiment [2] and 3.14% in experiment [3].

As for `O=C(NCCN1CCCC1)c1cccc(Nc2nccc(Nc3ccc(Oc4ccccc4)cc3)n2)c1`, the inhibition in experiment [1] stood at 2.86%; in experiment [2], 3.85%; in experiment [3] it was 2.53%.

As to `Cc1cc(NCCCCCCCCNc2cc(C)nc3ccccc23)c2ccccc2n1`, the values for the inhibition in experiment [1], in experiment [2] and in experiment [3] were -0.97%, 1.84% and 0.69%, respectively.

Turning to `CSc1sc(NC(=O)Nc2cccc(C(F)(F)F)c2)cc1C#N`, the values for the inhibition in experiment [1], in experiment [2] and in experiment [3] were 1.55%, 1.51% and 1.15%, respectively.

On to `CCNc1cc(C(=O)N[C@@H](Cc2ccccc2)[C@H](O)CNCCc2ccccc2)cc(N2CCCC2=O)c1`, for which the figures for the inhibition in experiment [1], in experiment [2] and in experiment [3] were 0.28%, 1.31% and 0.88%, respectively.

Regarding `O=C(Nc1ccc(Cl)cc1C(=O)Nc1cccc(F)c1)c1ccc([N+](=O)[O-])cc1`, the values for the inhibition in experiment [1], in experiment [2] and in experiment [3] were 0.5%, 0.92% and 1.58%, respectively.

Regarding `NC(=O)c1ccc(NCC(=O)Nc2cccc(-c3cccc(-c4nc5cc(F)ccc5[nH]4)c3)c2)cc1`, the inhibition in experiment [1] is -0.29%; in experiment [2], 1.39%; in experiment [3], -1.25%.

`FC(F)(F)c1ccc2[nH]c(-c3ccc(-c4ccc(CN5CCN(c6ccncc6)CC5)cc4)s3)nc2c1`: the figures for the inhibition in experiment [1], in experiment [2] and in experiment [3] were 1.51%, -1.36% and -2.12%, respectively.

Take `COc1ccc(N2CCN(CCCN3CCN(C(=O)c4ccc(/C=C/c5ccc(Cl)c(Cl)c5)cc4)CC3)CC2)c(OC)c1`: the figures for the inhibition in experiment [1], in experiment [2] and in experiment [3] were 6.35%, 6.21% and 5.56%, respectively.

With `Cc1cc(CNCCCCCCNCc2ccc(Cl)cc2)ccc1O`, the inhibition in experiment [1] is 9.89%; in experiment [2], 7.77%; in experiment [3], 9.18%.

`O=C(NC1CC1)c1ccc(N2CCC(Cc3ccccc3)CC2)nc1`: the inhibition in experiment [1] was 3.46%; in experiment [2] it was 4.8%; in experiment [3], -1.16%.

As to `CCC[C@@H]([C@@H](CC(C)C)C(=O)N[C@@H](CCC/N=C(/N)NS(C)(=O)=O)C(=O)Nc1nccs1)N(O)C=O`, the inhibition in experiment [1] was 7.57%; in experiment [2], 9.74%; in experiment [3], 6.5%.

For the compound `CC1(C)N=C(N)N=C(N)N1OCCCCON1C(N)=NC(N)=NC1(C)C`, the values for the inhibition in experiment [1], in experiment [2] and in experiment [3] were 3.48%, 3.55% and 3.76%, respectively.

On to `CCN(CC)CCN(Cc1ccc(-c2ccc(C(F)(F)F)cc2)cc1)C(=O)Cn1c(CCc2ccc(F)cc2)nc(=O)c2ccccc21`, for which the figures for the inhibition in experiment [1], in experiment [2] and in experiment [3] were 2.98%, 2.96% and 3.33%, respectively.

As for `COCCCNc1sc(S(=O)(=O)c2ccccc2)nc1S(=O)(=O)c1ccc(C)cc1`, the inhibition in experiment [1] is -0.53%; in experiment [2] it was -2.3%; in experiment [3], 1.51%.

Consider `Cc1cccc2c3c([nH]c12)C1(CCN(CCc2ccccc2)CC1)NC(C(=O)NCc1ccccc1)C3` (stereo unspecified), for which the inhibition came out at 4.58% in experiment [1], 5.51% in experiment [2] and 0.71% in experiment [3].

Consider `COc1cc(NC(=O)Nc2ccc(Br)cc2C(=O)Nc2ccc(Br)cc2)cc(OC)c1OC`, for which the figures for the inhibition in experiment [1], in experiment [2] and in experiment [3] were 5.51%, 4.2% and 5.3%, respectively.

As to `COc1cccc(-c2cccc(CNC3CCN(CC4Cn5c(=O)ccc6ccc(F)c4c65)CC3)c2)c1` (stereo unspecified), the inhibition in experiment [1] stood at 6.16%; in experiment [2] it was 2.1%; in experiment [3], 1.71%.

On to `COc1ccc(CCN2CCC(Nc3nc4ccccc4n3CCc3ccc(OC)cc3)CC2)cc1`, for which the inhibition in experiment [1] was 4.38%; in experiment [2] it was -1.39%; in experiment [3] it was 12.5%.

In the case of `Cc1cc(-c2ccnc(Nc3cccc(C#N)c3)n2)cc(C)c1O`, the inhibition was 13.8% in experiment [1], 16% in experiment [2] and 7.83% in experiment [3].

`CC(C)N1CCC(NC(=O)N2CCCN(c3ncnc4cc(-c5ccccc5)sc34)CC2)CC1`: the inhibition turned out to be 2.91% in experiment [1], 2.28% in experiment [2] and 0.31% in experiment [3].

For `CC1CC(NCCCNc2cc(=O)c3ccccc3[nH]2)c2cc(Cl)c(Cl)c(Cl)c21` (stereo unspecified), the inhibition in experiment [1] was -1.12%; in experiment [2], -1.47%; in experiment [3], -2.15%.
